# Results: PubChem BioAssay (EPA / NIEHS)
# Activity calls are given as the source filed them. The calls were made as follows: active = hit-call score of the fitted dose curve at least 0.9, where 1 is the maximum; inactive = score below 0.9. Starred links: 1 amine or outer side, 2 acyl side, 3 side chain; linkers in the order of their positions; H or OH if unused. Positions of bridges follow the written chain, without caps; N, C: chain ends. Non-standard residues stand in square brackets, D forms with d. Residues, ends and D or L forms follow the SMILES beside them. Adda = CO[C@@H](Cc1ccccc1)[C@@H](C)/C=C(C)/C=C/[C@H](N[*:1])[C@H](C)C(=O)[*:2]; dAsp(3S-Me) = C[C@H](C(=O)[*:3])[C@@H](N[*:1])C(=O)[*:2]; d(γGlu) = O=C(O)[C@@H](CCC(=O)[*:2])N[*:1]; NMeDha = C=C(NC)C(=O)O
# Test: CCTE_Harrill_HTTr_Viability_MCF7: CCTE's 6-hour Cell Viability Assessment for the High-Throughput Transcriptomics (HTTr) Platform, in MCF-7 cells cultured in DMEM + 10% fetal bovine serum, Harrill Lab (AID 2284010)
# Source text: This is a cell-based assay that evaluates cell viability using high content imaging to evaluate membrane integrity using propidium iodide dye exclusion in a 384 well format.One of seven assay components measured from the CCTE_Harrill_HTTr_Viability assay. This was part of a full screening experiment. This is a cell-based assay that evaluates cell viability in MCF-7 cells cultured in DMEM + 10% fetal bovine serum. High content imaging is used to evaluate membrane integrity using propidium iodide dye exclusion. Measurements are taken at 6 hours after chemical dosing in 384-well format.The assay component endpoint CCTE_Harrill_HTTr_Viability_MCF7 was analyzed with bidirectional fitting relation to DMSO as the negative control and baseline of activity. Using a type of viability reporter, gain-of-signal activity can be used to evaluate membrane integrity using propidium iodide dye exclusion to understand changes in cytotoxicity. To generalize the intended target to other relatable targets, this assay endpoint is annotated to cell cycle, where the subfamily is cytotoxicity.
# Chemicals were tested in MCF7 cells in an eight point dilution series with a six hour exposure duration.
row,Compound,outcome
1,OC(Cn1cncn1)(c1ccc(F)cc1)c1ccccc1F (stereo not given),inactive
2,CCOP(=O)(OCC)Oc1ccc([N+](=O)[O-])cc1,inactive
3,Cc1cccc2sc3nncn3c12,inactive
4,COc1cccc2c1cc([N+](=O)[O-])c1c(C(=O)O)cc3c(c12)OCO3,inactive
5,O=C=Nc1ccccc1,inactive
6,Oc1cc(Cl)ccc1Cl,inactive
7,COc1ccc2c3c1O[C@H]1[C@@H](O)C=C[C@H]4[C@@H](C2)N(C)CC[C@@]341,inactive
8,Clc1ccc(-c2ccccc2)cc1,inactive
9,CCOC(=O)N(C)N=O,inactive
10,O=C(CCl)c1ccccc1,inactive
11,Oc1ccc(Cl)cc1,inactive
12,CC1(C)[C@H](C(=O)O[C@H](C#N)c2cccc(Oc3ccccc3)c2)[C@@H]1C=C(Br)Br,inactive
13,O=C1C=CC(=O)C=C1,inactive
14,O=C1C(Cl)=C(Cl)C(=O)C(Cl)=C1Cl,inactive
15,O=[N+]([O-])O,inactive
16,c1ccc2cc3c(cc2c1)-c1cccc2cccc-3c12,inactive
17,O=C(O)CCCc1ccc(N(CCCl)CCCl)cc1,inactive
18,C=C1C(=O)N[C@H](C)C(=O)N[C@H](CC(C)C)C(=O)N[C@@H](C(=O)O)[C@H](C)C(=O)N[C@@H](CCCN=C(N)N)C(=O)N[C@@H](/C=C/C(C)=C/[C@H](C)[C@H](Cc2ccccc2)OC)[C@H](C)C(=O)N[C@@H](C(=O)O)CCC(=O)N1C (R[Adda][d(γGlu)][NMeDha][dA][dL][dAsp(3S-Me)]-OH; lactam N-7),inactive
19,CN(C)C(=O)C(c1ccccc1)c1ccccc1,inactive
20,O=C(O)CCCOC(=O)c1ccccc1C(=O)O,inactive

row,Compound,outcome
1,O=S(=O)(c1ccccc1)c1ccccc1,inactive
2,CCCN(CC1CC1)c1c([N+](=O)[O-])cc(C(F)(F)F)cc1[N+](=O)[O-],inactive
3,O=[N+]([O-])c1ccc(Cl)cc1,inactive
4,COC(=O)c1ccccc1S(=O)(=O)NC(=O)Nc1nc(C)cc(C)n1,inactive
5,CCCCOC(=O)N(C)SN(C)C(=O)Oc1cccc2c1OC(C)(C)C2,inactive
6,C=CC(=O)OCC(CC)CCCC (stereo not given),inactive
7,CCOP(=S)(OCC)Oc1cnc2ccccc2n1,inactive
8,[Cl-].[Cl-].[Cl-].[Pr+3],inactive
9,O=S1OC[C@@H]2[C@H](CO1)[C@]1(Cl)C(Cl)=C(Cl)[C@]2(Cl)C1(Cl)Cl (stereo not given in full),inactive
10,Cc1ccc(N(SC(F)(Cl)Cl)S(=O)(=O)N(C)C)cc1,inactive
11,c1cc[n+]2c(c1)-c1cccc[n+]1CC2,inactive
12,CCCOC(=O)c1ccccc1C(=O)OCCC,inactive
13,Oc1ccc(C2(c3ccc(O)cc3)CCCCC2)cc1,inactive
14,CC(C)[C@@H](C(=O)O[C@@H](C#N)c1cccc(Oc2ccccc2)c1)c1ccc(Cl)cc1,inactive
15,C[N+](C)(C)CC(=O)[O-],inactive
16,O=C1Nc2ccc(Cl)cc2C(c2ccccc2)=NC1O (stereo not given),inactive
17,C[C@]12CC[C@H]3[C@@H](CC[C@@]45O[C@@H]4C(O)=C(C#N)C[C@]35C)[C@@H]1CC[C@@H]2O,inactive
18,[Cl][Sb]([Cl])[Cl],inactive
19,CCOC(=O)COc1ccc(Cl)cc1Cl,inactive
20,CC(C)(C)C(=O)CCl,inactive
